This note sets out measurements from PubChem BioAssay AID540356 (Broad Institute, 2011).

Screen size: about 2,500 compounds; about 360 (14%) were called active. Only a sample is shown. Values without a mark were called inactive.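 The calls were made as follows: active = signal-lowering compounds whose fitted half-maximal concentration AC50 is no higher than ten times their top tested concentration; inconclusive = flat curve with 30 to 70% inhibition, or poor fit; inactive = flat within 30%, signal increase, or AC50 above limit.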

This test in a line: HRP/luminol detection interference without ALR, dose response, artefact control for ALR inhibitor project, biochemical, luminescence, no ALR or DTT, cherry-pick (AID 540356). The following applies: HRP/H2O2 luminol luminescence counterscreen; series mostly up to 10 µM.
On to `COc1ccc(-c2csc(Nc3ccc(S(=O)(=O)Nc4cc(C)on4)cc3)n2)cc1`, for which the AC50 (as a rule, the concentration giving half of the maximal activity seen) was “inactive”. With `O=C(O)c1ccccc1C(=O)Nc1ccc(-c2csc(-c3ccccc3)n2)cc1`, the AC50 result was “inactive”. Take `CCN(CCCNC(=O)CN(C)S(=O)(=O)c1cccc2nsnc12)c1cccc(C)c1`: the AC50 result is “inactive”. On to `O=C(NCCCN1CCCC1)c1ccc2c(Cl)c3c(nc2c1)CCCC3`, for which the AC50 result was “inactive”. `C/C(=N\NC(=O)c1ccncc1)c1ccc(N(C)C)cc1`: the AC50 entry was “inactive”. Consider `CCN(CC)c1ccc(/C=N/NC(=O)c2cccc(N3CCCC3=O)c2)cc1`, for which the AC50 entry was “inactive”. Regarding `CCc1[nH]nc(C(=O)N2CCCC(Nc3ccc(C(C)C)cc3)C2)c1C` (stereo unspecified), the AC50 result is “inactive”.

On to `Cc1nc(-c2cccc(N)c2)cs1`, for which the AC50 entry was “inactive”. As for `O=C(NNc1c2ccccc2nc2ccccc12)c1ccc(O)cc1O`, the AC50 entry is “inactive”. With `O=C(NNS(=O)(=O)c1ccc(F)cc1)c1cc2ccccc2cc1O`, the AC50 result is “inactive”. As for `Cc1cc(C)c(S(=O)(=O)Nc2ccc(O)cc2)c(C)c1`, the AC50 was 9.93 µM (active). Regarding `COc1ccc(CNc2nc3ccccc3n2C(C)C)c(O)c1`, the AC50 result is “inactive”. As for `COc1cc(/C=C/c2ccc(O)cc2)cc(OC)c1`, the AC50 result is “inactive”. `Cc1ccc(Nc2nc(-c3ccc(O)cc3O)cs2)nc1`: the AC50 entry is “inactive”.

Regarding `COc1cc(/C=N/Nc2ccc([N+](=O)[O-])cn2)cc(OC)c1O`, the AC50 result is “inactive”. For `CC(=NC1CCCC1)c1c(C)[nH]n(-c2nc3ccccc3s2)c1=O` the value was “inactive”; for `Cc1ccc(S(=O)(=O)Nc2c(C(=O)O)[nH]c3ccccc23)c(C)c1`, “inactive”; for `CC(C)Cc1nc2ccc(N)cc2[nH]1`, “inactive”. In the case of `O=C(N/N=C/c1ccncc1)c1cccc(N/N=C/c2ccncc2)c1`, the AC50 entry is “inactive”. Turning to `COc1cc(/C=N/N=C2/NC(=O)C(c3ccccc3)S2)ccc1O` (stereo unspecified), the AC50 entry was “inactive”. As to `CC1CC/C(=N/Nc2ccccc2)C(=O)N1` (stereo unspecified), the AC50 result was “inactive”.

For `COc1cccc(OC)c1C(=O)N1CCN=C1SCc1cccnc1`, the AC50 result was “inactive”.

`CC(=O)c1ccc(S(=O)(=O)N2CCNC(=O)C2)cc1`: the AC50 entry was “inactive”. Regarding `COC(=O)/C=C/S(=O)(=O)c1ccc(NC(C)=O)cc1`, the AC50 entry was “inactive”.

Consider `O=c1cc(-c2cccc([N+](=O)[O-])c2)[nH][nH]1`, for which the AC50 result was “inactive”. For `COc1ccccc1N1CCN(S(=O)(=O)c2ccccc2)CC1`, the AC50 entry is “inactive”.

Consider `O=C1NC(=O)/C(=C/c2cc3c(cc2Br)OCO3)S1`, for which the AC50 result was “inactive”. On to `CC12CCC(C(=O)N/N=C/c3ccc(O)cc3)(OC1=O)C2(C)C` (stereo unspecified), for which the AC50 was 8.23 µM (active).

Turning to `COC(=O)Cc1ccc(O)c(N)c1`, the AC50 result was “inactive”. Turning to `O=c1[nH]c(/C=C\c2cccc(Cl)c2)nc(O)c1[N+](=O)[O-]`, the AC50 entry is “inactive”. For `CCN(CC)c1ccc(NS(=O)(=O)c2ccc(OC)cc2)cc1` the value was “inactive”; for `Cc1ccc(NCCC(=O)c2cccs2)cc1C`, “inactive”. On to `CC(=O)N1CCN=C1SCc1cccc(F)c1`, for which the AC50 entry is “inactive”.

With `CN(C)S(=O)(=O)c1ccc(-c2cn3ccccc3n2)cc1`, the AC50 entry is “inactive”. As to `Cc1ccc(CN2CCN(/N=C/c3ccc(O)c(O)c3)CC2)cc1`, the AC50 entry was “inactive”.

As to `CN(CCCNC(=O)c1cccc(N2CCCC2=O)c1)c1ccccc1`, the AC50 entry was “inactive”. For `Cc1nn(-c2ccccc2)c(C)c1-c1cc(C(=O)N/N=C/c2ccc(O)cc2)[nH]n1` the value was “inactive”; for `N#CC1=C(N)n2c(s/c(=C\c3cccs3)c2=O)=C(C#N)C1c1cccs1` (stereo unspecified), “inactive”; for `Oc1ccc(/C=N/N=C/c2ccc(O)cc2)cc1`, “inactive”. For the compound `NNC(=O)CCc1nc2ccc(O)cc2[nH]1`, the half-maximal activity concentration (AC50) was 10.3 µM (active). Take `CCN(CC)c1ccc(NC(=O)c2ccc(Br)o2)cc1`: the AC50 was more than 10 µM. `O=C1NC(=O)/C(=C\c2ccc(O)cc2O)S1`: the concentration at half-maximal activity (AC50) is 7.54 µM (active).

In the case of `Cc1ccn2c(NC(C)(C)C)c(-c3cccs3)nc2c1`, the AC50 entry was “inactive”. In the case of `COc1ccc(OC)c(C2C(C#N)=C(N)Oc3cc(N)ccc32)c1` (stereo unspecified), the AC50 result is “inactive”. `CC(C(=O)NC1C=CS(=O)(=O)C1)N1C(=O)/C(=C\c2ccccc2)SC1=S` (stereo unspecified): the AC50 entry was “inactive”. For the compound `Nc1ccc(-c2nc3cc(N)ccc3s2)cc1`, the AC50 entry is “inactive”. Regarding `CCCCN(C)S(=O)(=O)c1ccc(C(=O)Nc2nnc(-c3ccco3)o2)cc1`, the AC50 entry was “inactive”.

With `CN(C)Cc1ccccc1Sc1ccc(O)cc1O`, the AC50 result is “inactive”. Consider `CC(C)=NNc1nc(-c2ccc(N3C(=O)CCC3=O)cc2)cs1`, for which the half-maximal activity concentration (AC50) is 6.32 µM (active).

On to `Oc1ccccc1-c1n[nH]c(=S)n1Cc1ccco1`, for which the AC50 entry was “inactive”.

As for `CC(C)c1ccc(NC2CCCN(C(=O)CCCn3cncn3)C2)cc1` (stereo unspecified), the AC50 entry is “inactive”.

Turning to `Cc1ccc(NC(=O)CN(c2ccc3c(c2)OCO3)S(=O)(=O)c2c(C)n[nH]c2C)cc1`, the AC50 entry is “inactive”.

With `Cc1cc(C)nc(NN2C(=O)/C(=C/c3ccc(O)cc3)SC2=S)n1`, the AC50 result is “inactive”. `COc1ccc(-c2cn[nH]c2-c2ccc(OC)cc2O)cc1`: the AC50 result is “inactive”. Regarding `CC(=O)N/N=C/c1cc(C)n(-c2ccc(Br)cc2)c1C`, the AC50 result was “inactive”. Turning to `CN(C)c1cccc(C(=O)NCc2ccccc2)c1`, the AC50 result is “inactive”. For `Cc1ccc(O)c(NC(=O)CCCC(=O)O)c1` the value was “inactive”. Take `CC1CCC2C(C1)Nc1c(C(=O)O)cccc1C2(C)C` (stereo unspecified): the AC50 entry was “inactive”. As for `COc1cc(/C(C)=N/NC(=O)Cc2c(C)[nH][nH]c2=O)ccc1O`, the AC50 was 5.67 µM (active). `COc1ccccc1-c1cc(-c2ccc(O)cc2)nc(N)c1C#N`: the AC50 result is “inactive”. With `S=c1[nH]nc(-c2ccncc2)n1/N=C/C=C/c1ccccc1`, the AC50 entry was “inactive”. For `Fc1ccc(CN2C3=NCCN3c3ccccc32)cc1`, the AC50 result was “inactive”. For `Cc1c(NS(=O)(=O)c2ccccc2)cc(Cl)c(O)c1C`, the AC50 result is “inactive”.

For `CCc1ccc(CNc2ccc(N3CCN(C(C)=O)CC3)cc2)cc1`, the AC50 result was “inactive”. For `C/C(=N\NC(=O)c1csc2ccccc12)c1ccc(O)cc1` the value was “inactive”. For `COc1ccc(N=C2C(=O)Nc3ccccc32)cc1` the value was “inactive”; for `Cc1cccc(C2CN(C)CCc3c2cc(O)c(O)c3Cl)c1` (stereo unspecified), 8.78 µM (active); for `Nc1ccc2nc(-c3ccccc3)[nH]c2c1`, 9.02 µM (active). With `COc1ccc(/C=N/NC(=O)c2ccncc2)cc1CN1CCN(c2ccc(F)cc2)CC1`, the AC50 result was “inactive”. For `Cc1cccc(-n2c(-c3ccoc3C)n[nH]c2=S)c1`, the AC50 entry is “inactive”. Turning to `CCCc1ccc(-c2cc(N)n[nH]2)cc1`, the AC50 entry is “inactive”. On to `N#CCC(=O)Nc1ccc(C(=O)NCc2cccc(Cl)c2)cc1`, for which the AC50 entry is “inactive”. For the compound `COc1cc(/C=N/NC(=O)CNC(=O)c2ccncc2)ccc1O`, the AC50 result was “inactive”. Consider `COc1cc(/C=N/Nc2nc3ccccc3[nH]c2=O)ccc1O`, for which the AC50 result was “inactive”. In the case of `Cc1nc(C)c(/C(O)=C\c2nc3ccc([N+](=O)[O-])cc3oc2=O)o1`, the AC50 entry was “inactive”. In the case of `COc1cc(C(=O)n2nc(C)cc2C)ccc1O`, the AC50 result was “inactive”.
